Source: PubChem BioAssay (National Center for Advancing Translational Sciences (NCATS))
Sampled rows, rich in hits. Any-hit rate of the full collection: about 18%.
Six1-Eya2 blk – qHTS Assay for Inhibitors of the Six1/Eya2 Interaction | AlphaScreen GST-Six1/His-Eya2 binding, biochemical; active compounds read low | activity change, % (no concentration beside the values) | actives 0.56% (n = 360,000) | AID 651725, 2012; in the data active = activity change below about -65%; inconclusive = mostly about -30% to -63%
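AlphaScreen with GST-Six1 and His-Eya2 (5X mix: 250 nM and 500 nM), glutathione donor and nickel acceptor beads; buffer 50 mM Tris pH 8.0, 300 mM NaCl, 1 mM TCEP; 1 h at 37 C in the dark.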
IL-1B inflam inh – qHTS for Inhibitors of Inflammasome Signaling: IL-1-beta AlphaLISA Primary Screen; THP-1 LPS/ATP IL-1B secretion, AlphaLISA, 16 h; active compounds read low; activity change, % at 57.5 µM; actives 4.7% (n = 360,000); in the data active = activity change below about -50%; inconclusive = mostly about -30% to -49%
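THP-1 cells pretreated 1 hr with compounds (up to 57.5 uM final), then stimulated with LPS (250 ng/mL final) plus ATP (1.25 mM final); secreted IL-1B measured by AlphaLISA after 16 hr, decreased signal indicating inhibition.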
TDP1 cell noCPT – qHTS for Inhibitors of human tyrosyl-DNA phosphodiesterase 1 (TDP1): qHTS in cells in absence of CPT | DT40 Tdp1-/- hTDP1 cells, no CPT, ATP luminescence, 48 h | Potency, µM (highest dose often 46.2 µM), inactives show at the top dose activity change, negative = growth inhibition, actives largely listed as inhibitors | actives 15% (n = 420,000); also: potency is read from the fitted curve at half-maximal effect; nearly all actives have a fitted effect of over 55% in size
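DT40 Tdp1-/-;hTDP1 cells, no CPT (DMSO vehicle only), 400 cells/well; compounds pin-transferred; ≥48 hr, 37 °C; CellTiter-Glo 30 min RT dark, luminescence read.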
CtBP-E1A blk – qHTS Assay for Inhibitors of the CtBP/E1A Interaction | CtBP / adenovirus E1A interaction (AlphaScreen) | actives 0.49% (n = 340,000) | AlphaScreen GST-E1A/His-CtBP binding, 1536-well; active compounds read low | activity change, % (no concentration beside the values); in the data active = activity change below about -65%; inconclusive = mostly about -30% to -63%
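In 5 uL wells, 23 nL compound meets equimolar GST-E1A and His-CtBP (5X stock 125 nM each) for 2 h, 37 °C. Beads (5X, 50 ug/mL) then 1 h, 37 °C, dark.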
TDP1 cell CPT – qHTS for Inhibitors of human tyrosyl-DNA phosphodiesterase 1 (TDP1): qHTS in cells in presence of CPT; chicken DT40 Tdp1-/-;hTDP1 cells + 20 nM CPT, ATP luminescence, 48 h; Potency, µM (highest dose often 46.2 µM), inactives show top-dose activity change, negative = growth inhibition, actives largely listed as inhibitors; actives 12% (n = 420,000); AID 686979, 2013; also: potency is read from the fitted curve at half-maximal effect; nearly all actives have a fitted effect of over 55% in size
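Chicken DT40 Tdp1-/- cells stably complemented with human TDP1 were seeded at 400 cells/well in medium containing 20 nM camptothecin, exposed to pin-transferred compounds, and grown at 37 °C for at least 48 hr. Viability was read as ATP luminescence.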
TDP1 block – qHTS Assay for Inhibitors of Tyrosyl-DNA Phosphodiesterase (TDP1); actives 0.28% (n = 350,000); Potency, µM (highest dose often 130 µM), for the others: at the highest dose activity change, negative = inhibition, hits mostly inhibitors; Tyrosyl-DNA phosphodiesterase 1 (Homo sapiens), Q9NUW8; recombinant TDP1, AlphaScreen DNA substrate cleavage; also: potency is read from the fitted curve at half-maximal effect; nearly all actives have a fitted effect of over 40% in size
Target sequence (Q9NUW8 whole entry, looked up): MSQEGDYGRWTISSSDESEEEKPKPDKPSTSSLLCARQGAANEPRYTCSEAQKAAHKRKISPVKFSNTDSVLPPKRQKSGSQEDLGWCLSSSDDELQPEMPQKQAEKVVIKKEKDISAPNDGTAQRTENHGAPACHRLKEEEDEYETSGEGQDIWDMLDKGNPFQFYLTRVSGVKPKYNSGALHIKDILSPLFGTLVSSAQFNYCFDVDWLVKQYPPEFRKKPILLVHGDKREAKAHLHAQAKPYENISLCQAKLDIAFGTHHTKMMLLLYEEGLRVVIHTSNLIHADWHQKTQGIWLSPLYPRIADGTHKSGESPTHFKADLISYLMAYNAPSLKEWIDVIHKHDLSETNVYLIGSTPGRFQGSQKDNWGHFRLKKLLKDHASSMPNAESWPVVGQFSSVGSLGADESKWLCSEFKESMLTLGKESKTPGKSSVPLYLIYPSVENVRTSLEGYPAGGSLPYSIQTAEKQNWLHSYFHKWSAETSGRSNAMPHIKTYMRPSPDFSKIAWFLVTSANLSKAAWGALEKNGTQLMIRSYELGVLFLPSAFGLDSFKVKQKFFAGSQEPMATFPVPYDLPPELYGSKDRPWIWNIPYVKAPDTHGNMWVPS
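Enzyme-compound mixtures sat 15 min at room temperature, followed by a 5 min reaction with 15 nM final substrate and 10 min with AlphaScreen beads. Recombinant human Tdp1 was used at 1 nM final.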
* marks the source's active call; other numbers are inactive results; ? = inconclusive; · = no result given; [ ] = dose if it differs, or a comment. Unless noted, calls follow the shape of the dose curve; as a rule, active = well fitted curve in the direction sought with a large enough effect; inconclusive = small, poorly fitted or top-dose-only effect, or another doubt; inactive = no such curve, though single readings can be large; an effect the other way counts as inactive or inconclusive. % is scaled to controls: 0 for no effect and ±100 for the full control effect.

SMILES	Six1-Eya2 blk	IL-1B inflam inh	TDP1 cell noCPT	CtBP-E1A blk	TDP1 cell CPT	TDP1 block
CCN(c1ccccc1)S(=O)(=O)c1ccc(Oc2ccc(C(C)=O)cc2OC)nc1	-1.8	14.2	16.4µM*	0.7	?	0.3%
CCc1ccc(N=CC23c4ccccc4C(c4ccccc42)C2C(=O)N(c4ccc(OC)cc4)C(=O)C23)cc1 (stereo unspecified)	-10.7	-14.7	18.4µM*	-4.8	?	5.9%
O=C(NC1CC(=O)N(c2ccc(Cl)cc2)C1)c1ccc(S(=O)(=O)N2CCCC2)cc1 (stereo unspecified)	·	·	?	·	?	2.6%
Cc1oc(-c2ccccc2)nc1Cn1cccc1C1=NC(c2ccccc2)CO1 (stereo unspecified)	0.0	-10.2	23.1µM*	-3.4	?	6.2%
Cc1ccn2c(=O)nc(SCC(=O)OCc3ccccc3)nc2c1	-1.4	-15.3	-16.7%	-7.5	-13.1%	·
COc1ccc(C(=O)Nc2ccc(N3CCN(C(=O)c4ccccc4)CC3)cc2)cc1[N+](=O)[O-]	-27.3	?	?	-9.3	14.6µM*	8.2%
COC(=O)c1cccc(NC(=S)N2CCN(C)CC2)c1	-5.8	-2.7	-17.8%	-4.5	18.5%	·
CC1Cc2ccccc2N1C(=S)NC(=O)c1cccc(Br)c1 (stereo unspecified)	-6.4	21.6	14.6µM*	3.8	20.6µM*	9.1%
CCc1nc2ccc(C(=O)Nc3ccc4c(c3)OCC(=O)N4)cn2c1N(CC)Cc1cccc(Br)c1	-10.0	0.0	-77.7%	-20.7	18.4µM*	·
Cc1nc(NC(=O)CC(C)C)sc1-c1csc(Nc2ccc(Cl)cc2Cl)n1	-15.0	7.4	18.4µM*	-16.0	?	9.8%
CC(=O)Oc1cc2cccc(OC(C)=O)c(=O)c2c(OC(C)=O)c1OC(C)=O	?	11.2	18.4µM*	-28.2	4.61µM*	·
O=C(N/N=C/c1ccc(-c2ccc(S(=O)(=O)Nc3ncccn3)cc2)o1)c1cc2ccccc2cc1O	-67.0*	13.7	-11.1%	-19.7	-24.7%	·
CC(C)(C)c1nnc2sc(SCCN3C(=O)c4ccccc4C3=O)nn2c1=O	13.8	-5.5	-0.6%	1.0	-13.3%	3.0%
O=C1CSC(=S)N1N=Cc1cccc(OCc2ccccc2)c1	-23.3	-6.1	-1.8%	-14.0	-25.5%	·
CCOC(=O)C1=C(C)N=c2sc(=Cc3cc(Cl)c(OCC(=O)O)c(Cl)c3)c(=O)n2C1c1cccc(OC)c1 (stereo unspecified)	-7.3	-18.0	?	-24.1	16.4µM*	·
CC(C)NC(=O)[C@]1(C)CCC[C@@]2(C)C3CC[C@@]4(C)C[C@]3(CCC21)CC4=O (stereo partly specified)	-5.8	17.0	-28.4%	3.7	?	1.4%
COc1cccc(N2CCN(C(=O)Cn3cnc4onc(-c5ccc(F)cc5)c4c3=O)CC2)c1	·	·	20.6µM*	·	23.1µM*	3.2%
O=C(Nc1ccc(-c2nc3c(ccc4ccccc43)o2)cc1)c1ccco1	1.4	12.9	18.4µM*	0.0	?	2.2%
OCCOCCNc1ncnc2sc(-c3ccccc3)cc12	0.0	-17.7	?	-0.4	?	-0.5%
Cc1ccc(-c2noc(C3CCCN(S(=O)(=O)c4ccc(S(=O)(=O)N(C)C)cc4)C3)n2)o1 (stereo unspecified)	2.2	-5.5	?	6.4	-24.6%	0.5%
C=CCN1c2ccccc2[C@]23C[C@@H](C(=O)OC)N(S(=O)(=O)c4cccs4)C2=NC(C(=O)OC)=C(C(=O)OC)[C@H]13	·	·	·	·	·	17.6%[12.3 µM]
Cc1[nH]c2ccc3ncccc3c2c1C	-12.9	-8.2	?	-6.6	7.1%	-1.2%
COc1cc(/C=N/N2C(=O)CSC2=S)ccc1O	-23.4	0.0	-23.6%	?	-16.4%	-9.8%
Cc1cc2cc(C)c3nnc(SCc4ccccn4)n3c2cc1C	2.5	-6.3	?	1.4	23.1µM*	-0.6%
O=S(=O)(c1ccc(Cl)cc1)N1c2ccccc2Oc2nc3ccccc3nc21	-8.0	4.8	16.4µM*	3.7	23.1µM*	2.5%
SMILES	Six1-Eya2 blk	IL-1B inflam inh	TDP1 cell noCPT	CtBP-E1A blk	TDP1 cell CPT	TDP1 block
Cc1ccc(-c2cc(C(=O)N3CCN(c4ncccn4)CC3)c3cc(Br)ccc3n2)o1	-15.9	-6.4	8.2µM*	-19.0	4.11µM*	0.0%
S=C(Nc1ccccc1)c1ccccn1	-84.3*	-0.5	0.92µM*	-75.4*	0.651µM*	7.8%
COc1ccc(NS(=O)(=O)c2cccc(C(=O)NNC(=O)c3cccc(NC(C)=O)c3)c2)cc1	3.6	5.1	10.8%	-0.3	4.9%	·
CC(=O)Nc1ccc(NC(=O)c2cnn(-c3ccccc3)c2C2CCN(C(=O)OC(C)(C)C)CC2)cc1	·	·	-21.8%	·	-23.3%	-2.3%
C[C@@H](O[C@H]1OCCN(Cc2n[nH]c(=O)[nH]2)[C@H]1c1ccc(F)cc1)c1cc(C(F)(F)F)cc(C(F)(F)F)c1	·	·	21.1µM*	·	18.8µM*	·
COc1cccc(NC(=O)CCCn2c(=O)c3cccn3c3cccnc32)c1	·	·	20.6µM*	·	?	2.6%
CCOC(=O)c1ccc(NC(=O)CC2C(=O)N(c3ccc(F)cc3)C(=O)N2Cc2ccc(C)cc2)cc1 (stereo unspecified)	·	·	?	·	16.4µM*	1.3%
CCOCCn1ccc2c(OCC(=O)Nc3cc(C)cc(C)c3)cccc2c1=O	·	·	?	·	-29.8%	2.6%
O=C(NCc1ccccc1)N1CCNCC1	6.5	3.3	-7.2%	7.8	-7.2%	·
C#CCOc1ccc(/C=C2/C(=O)ON=C2C)cc1Cl	-1.7	-13.6	18.4µM*	8.0	?	·
O=C(Nc1ccc(O)c(C(=O)O)c1)c1cccc(NC(=O)c2ccco2)c1	-15.7	15.6	-8.3%	-20.0	-2.3%	·
COc1ccc(Cl)cc1NS(=O)(=O)c1cccc(C(=O)NC2CCN(Cc3ccccc3)CC2)c1	-4.5	-57.4*	?	-27.7	?	·
COC(=O)c1cc(NS(=O)(=O)c2cc(Br)cc3c2N(C(C)=O)CC3)cc(C(=O)OC)c1	·	·	-19.6%	·	-18.1%	5.7%
Cc1c(Cl)ccc2sc(NC(=O)CN3C(=O)c4ccccc4C3=O)nc12	4.0	-2.6	-0.4%	-0.9	8.0%	1.3%
COc1ccc(NC(=O)Cn2cnc3c(cnn3C(C)(C)C)c2=O)cc1OC	0.3	4.3	-5.2%	7.7	3.8%	0.0%
Cn1nccc1C(=O)N1CCN(c2ccccc2F)CC1	-0.6	-13.9	15.4%	4.0	10.3%	-1.5%
